The values below come from PubChem BioAssay (NCI).

Some test systems named below: SR leukemia; RPMI-8226 leukemia; OVCAR-8 ovarian; OVCAR-4 ovarian; SK-OV-3 ovarian; IGROV1 ovarian; OVCAR-3 ovarian; HS 578T breast; NCI/ADR-RES ovarian; OVCAR-5 ovarian.
Test in all cases: NCI-60 one-dose screen, 48 h (100 = growth as untreated, 0 = no growth, -100 = all killed)
Common to all, as to settings: 10 µM unless noted

SMILES strings stand for the structures. Compounds without any hit were thinned out: in the full panel of roughly 83,000, 20% have a hit.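 Results are percent growth after 48 hours of single-concentration exposure. 100 means growth as in untreated cells, lower positive values show inhibition; negative values down to -100 show cell death.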 Unmarked numbers belong to inactive results. The source made the active and inactive calls. How the source made its calls: active means growth percent below 10; inactive means the rest.

Turning to `NNc1nc(-c2cccnc2)nc2c1sc(=S)n2-c1ccccc1`, the growth in the test on SR leukemia is 88.3%; in the test on RPMI-8226 leukemia, 106%; with OVCAR-8 ovarian, 92.8%; in the test with OVCAR-4 ovarian it was 100%; in the test with SK-OV-3 ovarian, 79.6%; in the test with IGROV1 ovarian it was 97.9%. Further, the growth in the test on OVCAR-3 ovarian is 93.1%; with HS 578T breast, 112%; with NCI/ADR-RES ovarian, 102%.
For the compound `Nc1nc2ccccc2c2c1S(=O)(=O)c1ccc(Cl)cc1C2=O`, the growth in the test with SR leukemia was 3.3% (active); with RPMI-8226 leukemia, -15.1% (active); in the test on OVCAR-8 ovarian, 8.43% (active); in the test on OVCAR-4 ovarian it was 7.52% (active); in the test on SK-OV-3 ovarian it was 58.6%; in the test on IGROV1 ovarian, 27.6%. In addition, the growth was -12.5% (active) in the test on OVCAR-3 ovarian, 6.88% (active) with HS 578T breast and 24.8% in the test on NCI/ADR-RES ovarian.
On to `O=C(CSc1nnc(-c2cnccn2)n1-c1ccccc1)c1ccc(Cl)cc1`, for which the growth in the test with SR leukemia is 90.8%; in the test with RPMI-8226 leukemia, 92%; with OVCAR-8 ovarian it was 100%; in the test on OVCAR-4 ovarian it was 105%; in the test on SK-OV-3 ovarian, 108%; in the test on IGROV1 ovarian, 106%. Also, the growth in the test with OVCAR-3 ovarian was 98.3%; in the test with NCI/ADR-RES ovarian, 104%.
Take `COc1ccc(OC)c(/C=N/Nc2ncnc3c2c(C)nn3C)c1`: the growth was 81.4% in the test with SR leukemia; 100% in the test with RPMI-8226 leukemia; 109% with OVCAR-8 ovarian; 118% in the test on OVCAR-4 ovarian; 102% in the test on SK-OV-3 ovarian; 102% in the test on IGROV1 ovarian. In addition, the growth with OVCAR-3 ovarian is 107%; in the test on HS 578T breast, 88%; in the test on NCI/ADR-RES ovarian, 101%.
For `O=C1/C(=C/c2cn(-c3ccccc3)nc2-c2ccccc2)SC(=S)N1C1CCCCC1`, the growth with SR leukemia was 106%; in the test with RPMI-8226 leukemia, 114%; with OVCAR-8 ovarian, 103%; with OVCAR-5 ovarian, 108%; in the test on OVCAR-4 ovarian, 97.6%; in the test on IGROV1 ovarian it was 103%. Further, the results for the growth with OVCAR-3 ovarian, with HS 578T breast and with NCI/ADR-RES ovarian were 117%, 103% and 102%, respectively.
For the compound `CC(C)=CCC[C@](C)(O)[C@H]1CC[C@]2(C)[C@@H]1CC[C@@H]1[C@@]3(C)C/C(=C/c4ccco4)C(=O)C(C)(C)[C@@H]3CC[C@]12C`, the growth in the test with SR leukemia was 113%; in the test with RPMI-8226 leukemia it was 101%; in the test with OVCAR-8 ovarian, 104%; in the test on OVCAR-5 ovarian, 102%; with OVCAR-4 ovarian it was 106%; in the test on IGROV1 ovarian, 107%. For the same compound, the growth in the test with OVCAR-3 ovarian is 103%; in the test on HS 578T breast, 94.5%; with NCI/ADR-RES ovarian it was 104%.
As for `COc1cc2c(c(OC)c1OC)CCC(c1cccc(C(=O)Nc3ccc(C#N)cc3)c1)O2` (stereo not given), the growth with SR leukemia is 16.9%; in the test on RPMI-8226 leukemia, 14.4%; in the test on OVCAR-8 ovarian, 28.5%; in the test on OVCAR-4 ovarian it was 35.3%; in the test on SK-OV-3 ovarian, 73.2%; with IGROV1 ovarian, 68.9%. In addition, the values for the growth in the test with OVCAR-3 ovarian, with HS 578T breast and with NCI/ADR-RES ovarian were 65.6%, 72.3% and 19%, respectively.
`O=C1Nc2ccccc2/C1=C/c1cccn1CCCCn1c2ccccc2c(=O)c2ccccc21`: the growth with SR leukemia is 80.1%; with RPMI-8226 leukemia, 33.5%; in the test on OVCAR-8 ovarian it was 58.8%; with OVCAR-4 ovarian, 65.8%; in the test with SK-OV-3 ovarian it was 94.6%; in the test on IGROV1 ovarian, 77.3%. Further, the growth in the test with OVCAR-3 ovarian was 86.7%; in the test with HS 578T breast it was 86.3%; with NCI/ADR-RES ovarian it was 73.9%.
For the compound `CC(C)c1ccc(Cc2cnc(NC(=O)c3cc(Br)cs3)s2)cc1`, the growth is 16.8% with SR leukemia; 35.5% in the test on OVCAR-8 ovarian; 53.7% in the test with OVCAR-5 ovarian; 54.3% with OVCAR-4 ovarian; 28.6% with SK-OV-3 ovarian; 38% with IGROV1 ovarian. The growth in the test on OVCAR-3 ovarian is 15.6%; with HS 578T breast, 19.8%; in the test with NCI/ADR-RES ovarian, 6.8% (active).
In the case of `COc1cc(-c2cncn2-c2ccc(-c3nc4ccc(F)cc4s3)cc2)ccc1F`, the growth in the test on SR leukemia is 73%; with OVCAR-8 ovarian, 78.1%; in the test on OVCAR-5 ovarian, 75.7%; in the test with OVCAR-4 ovarian, 85.6%; with SK-OV-3 ovarian it was 106%; in the test with OVCAR-3 ovarian it was 97.5%. In addition, the growth in the test on HS 578T breast was 97.4%; in the test on NCI/ADR-RES ovarian, 80.3%.
Consider `C1CCC([PH+](C2CCCCC2)C2CCCCC2[PH+](C2CCCCC2)C2CCCCC2)CC1.[Au].[CH-]1CCCCC1C1CCCC[N-]1` (stereo not given), for which the growth was -3.06% (active) in the test with SR leukemia; -6.1% (active) in the test with OVCAR-8 ovarian; -69.3% (active) in the test with OVCAR-5 ovarian; -5.17% (active) in the test with OVCAR-4 ovarian; -65.8% (active) in the test with SK-OV-3 ovarian; -38.6% (active) in the test with IGROV1 ovarian. Moreover, the growth was -92.2% (active) in the test with OVCAR-3 ovarian, -5.47% (active) with HS 578T breast and 9.87% (active) in the test with NCI/ADR-RES ovarian.
Regarding `CCC(C)(C)C(=O)O[C@H]1C[C@@H](C)C=C2C=C[C@H](C)[C@H](CC[C@@H]3CC(SCCN)CC(=O)O3)[C@H]21` (stereo not given in full), the growth in the test with SR leukemia was 23.3%; in the test on RPMI-8226 leukemia, 6.62% (active); in the test on OVCAR-8 ovarian it was 88.1%; in the test with OVCAR-4 ovarian, 101%; in the test with IGROV1 ovarian, 98.6%; in the test on OVCAR-3 ovarian, 90.9%. Moreover, the growth in the test on HS 578T breast is 98.9%; with NCI/ADR-RES ovarian, 96.7%.
With `O=C(OC(CO)C(=O)NC12CC3CC(CC(C3)C1)C2)c1ccc(Cl)cc1` (stereo not given), the growth with SR leukemia is 84.7%; in the test with OVCAR-8 ovarian, 100%; in the test with OVCAR-5 ovarian, 96.3%; in the test on OVCAR-4 ovarian, 101%; in the test on SK-OV-3 ovarian, 107%; in the test on OVCAR-3 ovarian, 115%. The growth was 99.5% with HS 578T breast and 107% with NCI/ADR-RES ovarian.
Turning to `CC(=O)n1nc(C(=O)OC(C)(C)c2ccccc2)c2ccccc21`, the growth was 95.3% in the test with SR leukemia; 95.4% with OVCAR-8 ovarian; 80.7% in the test with OVCAR-5 ovarian; 93% in the test with OVCAR-4 ovarian; 88.2% with SK-OV-3 ovarian; 96.7% in the test on IGROV1 ovarian. Besides, the growth in the test on OVCAR-3 ovarian was 101%; with HS 578T breast it was 100%; with NCI/ADR-RES ovarian it was 89.5%.
On to `Cc1cc(=O)n(C(=O)Nc2ccccc2Cl)c2cc(O)ccc12`, for which the growth with SR leukemia was 112%; with RPMI-8226 leukemia, 97.8%; in the test with OVCAR-8 ovarian, 95.5%; with OVCAR-4 ovarian it was 107%; in the test with IGROV1 ovarian it was 104%; in the test with OVCAR-3 ovarian, 106%. Moreover, the growth was 98.7% in the test on HS 578T breast and 99.9% in the test on NCI/ADR-RES ovarian.
